Here are results for 21 molecules from PubChem BioAssay (NCI).

Some test systems named below: DU-145 prostate; K-562 leukemia; MALME-3M melanoma; MDA-MB-231 breast; RXF 393 renal; SF-268 CNS; SF-295 CNS; SF-539 CNS; UACC-257 melanoma; M14 melanoma.
Holding throughout (test): NCI-60 one-dose screen, 48 h (100 = growth as untreated, 0 = no growth, -100 = all killed)
What all share (details): 10 µM unless noted

Compounds without any hit were thinned out: in the full panel of roughly 83,000, 20% have a hit.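 Negative percent growth values reflect cell death: -40 means 40% of the cells present at the start died, and -100 means all died.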 Unmarked numbers belong to inactive results. Active and inactive are the calls of the source. Rule for the calls: active = growth percent below 10; inactive = the rest.

`Cc1ccccc1Cn1cnc2ccc(-c3cc(NC(=O)c4ccc(NC5CCN(C)CC5)cc4)n[nH]3)cc21`: the growth in the assay on DU-145 prostate was 90.8%; in the assay on K-562 leukemia, 15.8%; with MALME-3M melanoma it was 31.6%; with MDA-MB-231 breast it was 61.3%; in the assay with RXF 393 renal, 4.62% (active); in the assay with SF-268 CNS, 69.2%. The growth in the assay on SF-295 CNS is 89.9%; with SF-539 CNS, 27.4%; with UACC-257 melanoma it was 81%; in the assay on M14 melanoma, 82.9%.
As for `CCOC(=O)c1ccc2[nH]c(O)c(C(=Nc3ccc(N(C)C(=O)CN4CCN(C)CC4)cc3)c3ccccc3)c2c1`, the growth with DU-145 prostate was -9.05% (active); in the assay on K-562 leukemia, -20.8% (active); with MALME-3M melanoma, -88.9% (active); in the assay on MDA-MB-231 breast, -72.3% (active); with RXF 393 renal it was -97.7% (active); in the assay on SF-268 CNS it was 7.68% (active). The growth in the assay on SF-295 CNS is -6.29% (active); in the assay on SF-539 CNS it was -91.1% (active); in the assay with UACC-257 melanoma it was -55.4% (active); in the assay on M14 melanoma, -78.5% (active).
Consider `N#Cc1cccc(NC(=O)c2oc3ccccc3c2-c2cnn(-c3ccccc3)c2)c1`, for which the growth in the assay with DU-145 prostate was 105% [50 µM]; with K-562 leukemia it was 4.93% [50 µM] (active); in the assay on MALME-3M melanoma, 101% [50 µM]; in the assay on MDA-MB-231 breast, 82.7% [50 µM]; with RXF 393 renal, 75.7% [50 µM]; with SF-268 CNS it was 92.4% [50 µM]. Also, the growth in the assay on SF-295 CNS is 74% [50 µM]; in the assay on SF-539 CNS, 81.5% [50 µM]; in the assay on UACC-257 melanoma it was 94.7% [50 µM]; in the assay with M14 melanoma, 84% [50 µM].
As to `COc1cccc(NC(=O)Cn2cc(CN3CCN(c4ccnc5cc(Cl)ccc45)CC3)nn2)c1`, the growth was 104% with DU-145 prostate; 67.4% with K-562 leukemia; 95.6% in the assay on MALME-3M melanoma; 73.9% with MDA-MB-231 breast; 95% in the assay on RXF 393 renal; 84.7% with SF-268 CNS. Also, the growth in the assay on SF-295 CNS was 87.5%; in the assay on SF-539 CNS, 87.7%; in the assay on UACC-257 melanoma, 102%; in the assay on M14 melanoma, 104%.
For the molecule `COc1cc(-c2cc(-c3cccs3)c(C#N)c(N3CCOCC3)n2)cc(OC)c1OC`, the growth was 98.7% in the assay with DU-145 prostate; 10.9% in the assay on K-562 leukemia; 116% with MALME-3M melanoma; 65.4% in the assay with MDA-MB-231 breast; 40.6% with RXF 393 renal; 113% in the assay with SF-268 CNS. Further, the growth with SF-295 CNS was 62%; in the assay on SF-539 CNS it was 58.9%; with UACC-257 melanoma it was 20.7%; with M14 melanoma it was 44.6%.
`COc1ccc(-c2csc(NC(=O)CSc3nc(-c4ccccc4)cc(=O)[nH]3)n2)cc1`: the growth in the assay with DU-145 prostate was 76.1%; with K-562 leukemia, 42.9%; in the assay on MALME-3M melanoma, 60.2%; in the assay with MDA-MB-231 breast, 83.5%; in the assay with RXF 393 renal, 86.5%; with SF-268 CNS, 77.9%. Also, the growth in the assay on SF-295 CNS is 53.3%; with SF-539 CNS it was 78.3%; in the assay with UACC-257 melanoma it was 77.1%; with M14 melanoma, 59.1%.
Regarding `CCOC(=O)C1=C(NC)OCC1=O`, the growth in the assay on DU-145 prostate is 110%; with K-562 leukemia, 99%; in the assay on MALME-3M melanoma, 113%; in the assay on MDA-MB-231 breast, 107%; with RXF 393 renal it was 100%; with SF-268 CNS, 98.6%. Moreover, the growth is 106% in the assay with SF-295 CNS, 104% in the assay on SF-539 CNS, 92.5% with UACC-257 melanoma and 102% in the assay with M14 melanoma.
In the case of `C[C@@H]1CCC[C@H]1CC(N)C(=O)O` (stereo not given in full), the growth in the assay with DU-145 prostate is 106%; in the assay on K-562 leukemia it was 99%; with MALME-3M melanoma, 149%; in the assay with MDA-MB-231 breast, 121%; in the assay with RXF 393 renal it was 117%; in the assay with SF-268 CNS, 105%. Moreover, the growth is 106% with SF-295 CNS, 105% in the assay with SF-539 CNS, 106% with UACC-257 melanoma and 98.8% in the assay on M14 melanoma.
As to `N=C(N)c1ccc(-c2ccc(-c3ccc(F)cc3)o2)o1`, the growth in the assay with DU-145 prostate is 28.7%; in the assay with K-562 leukemia, -28.5% (active); in the assay on MALME-3M melanoma, 41.6%; in the assay with MDA-MB-231 breast it was 8.5% (active); in the assay with RXF 393 renal it was 39.6%; in the assay on SF-268 CNS, 30%. Also, the growth was 31.4% in the assay on SF-295 CNS, 21.9% in the assay on SF-539 CNS, 57.7% in the assay on UACC-257 melanoma and -54.1% (active) in the assay on M14 melanoma.
As to `COc1ccc(-c2ccc3cnc4sc(-c5ccc(OC)cc5)nc4c3n2)cc1`, the growth with DU-145 prostate is 107%; with K-562 leukemia, 96.6%; in the assay on MALME-3M melanoma, 111%; in the assay with MDA-MB-231 breast, 89.6%; in the assay with RXF 393 renal, 107%; with SF-268 CNS it was 95.4%. Moreover, the growth with SF-295 CNS is 100%; in the assay on SF-539 CNS it was 91.5%; in the assay with UACC-257 melanoma it was 106%; in the assay on M14 melanoma, 115%.
Take `Nc1ncnc2c1N=C(c1ccc(Cl)cc1)CC(c1ccc3c(c1)OCO3)N2` (stereo not given): the growth in the assay with DU-145 prostate was 109%; with K-562 leukemia, 71.3%; in the assay with MALME-3M melanoma it was 116%; in the assay with MDA-MB-231 breast, 88.6%; in the assay on RXF 393 renal it was 80.9%; in the assay on SF-268 CNS, 91.1%. Further, the growth in the assay with SF-295 CNS was 128%; with SF-539 CNS, 88.3%; with UACC-257 melanoma, 110%; with M14 melanoma, 118%.
Take `O=C(Nc1ccc(-c2nc(N3CCOCC3)c3cccn3n2)cc1)Nc1cccnc1`: the growth is 5.28% (active) in the assay with DU-145 prostate; 15.2% in the assay with K-562 leukemia; -29.9% (active) in the assay on MALME-3M melanoma; -0.801% (active) with MDA-MB-231 breast; -30.5% (active) in the assay on RXF 393 renal; 11.9% in the assay on SF-268 CNS. For the same molecule, the growth in the assay on SF-295 CNS is -36.4% (active); with SF-539 CNS, -39.8% (active); in the assay with UACC-257 melanoma it was -11.7% (active); in the assay with M14 melanoma, -0.739% (active).
Consider `CCN(CC)C(=S)SC(SC(=S)N(CC)CC)C(=O)c1nnn(-c2ccc([N+](=O)[O-])cc2)c1C`, for which the growth in the assay on DU-145 prostate is 104%; with K-562 leukemia, 81%; in the assay on MALME-3M melanoma it was 94.3%; with MDA-MB-231 breast, 95.1%; in the assay on RXF 393 renal, 114%; in the assay with SF-268 CNS, 92.9%. The growth in the assay with SF-295 CNS is 100%; in the assay on SF-539 CNS, 98.3%; with UACC-257 melanoma it was 101%; in the assay on M14 melanoma, 96.9%.
With `CCc1n(Cc2ccc3ccccc3c2)cc[n+]1Cc1ccc2ccccc2c1`, the growth with DU-145 prostate was 23.8%; in the assay with K-562 leukemia, 8.91% (active); with MALME-3M melanoma it was -21.9% (active); in the assay on MDA-MB-231 breast, -18.9% (active); in the assay with RXF 393 renal, 1.07% (active); in the assay with SF-268 CNS, 12.5%. Moreover, the growth in the assay with SF-295 CNS is 6.3% (active); in the assay on SF-539 CNS, 12.6%; in the assay with UACC-257 melanoma it was -38.2% (active); in the assay with M14 melanoma, -9.48% (active).
Turning to `CC(=O)N1N=C(c2ccc(Nc3nc(Nc4ccc(Cl)cc4)nc(Nc4ccc(Cl)cc4)n3)cc2)CC1c1ccco1` (stereo not given), the growth with DU-145 prostate is 107%; with K-562 leukemia, 79.5%; with MALME-3M melanoma it was 97.9%; in the assay on MDA-MB-231 breast, 92.7%; with RXF 393 renal, 71.1%; with SF-268 CNS, 103%. Besides, the growth is 92.8% in the assay with SF-295 CNS, 96% in the assay with SF-539 CNS, 96.4% in the assay on UACC-257 melanoma and 90.5% in the assay with M14 melanoma.
On to `O=C(O)CNC1=C(Cl)C(=O)c2ccccc2C1=O`, for which the growth is 112% in the assay with DU-145 prostate; 93.4% with K-562 leukemia; 118% with MALME-3M melanoma; 83% in the assay with MDA-MB-231 breast; 128% with RXF 393 renal; 103% in the assay on SF-268 CNS. The growth with SF-295 CNS is 92.1%; in the assay with SF-539 CNS, 123%; in the assay with UACC-257 melanoma, 91.1%; in the assay on M14 melanoma, 98.3%.
In the case of `CCN1CCN(Cc2cn(CC(=O)Nc3ccc4c(ccn4Cc4ccccc4)c3)nn2)CC1`, the growth in the assay on DU-145 prostate is 105%; with K-562 leukemia, 94.8%; in the assay with MALME-3M melanoma, 99.5%; in the assay with MDA-MB-231 breast, 91.5%; in the assay on RXF 393 renal it was 111%; in the assay on SF-268 CNS it was 95.9%. In addition, the growth in the assay on SF-295 CNS is 105%; in the assay on SF-539 CNS it was 102%; in the assay on UACC-257 melanoma it was 103%; in the assay on M14 melanoma it was 98.7%.
On to `O=C(Nc1ncc(Cc2ccc(Cl)c(C(F)(F)F)c2)s1)c1ccc2nnsc2c1`, for which the growth in the assay on DU-145 prostate was 53.7%; in the assay on K-562 leukemia, 24.7%; with MALME-3M melanoma it was 48.7%; in the assay on MDA-MB-231 breast, 67.4%; with RXF 393 renal, 75.6%; with SF-268 CNS it was 50.7%. The growth in the assay on SF-295 CNS was 20%; with SF-539 CNS, 5.13% (active); in the assay on UACC-257 melanoma, 64.9%; in the assay with M14 melanoma, 32.2%.
`O=S(=O)(NCCNc1nccc(-c2c(-c3cccc(F)c3)nc3occn23)n1)c1ccc(Br)cc1`: the growth was 90.4% in the assay with DU-145 prostate; 69.1% in the assay on K-562 leukemia; 76.9% in the assay with MALME-3M melanoma; 82.3% in the assay with MDA-MB-231 breast; 68.3% with RXF 393 renal; 90.7% with SF-268 CNS. Moreover, the growth in the assay with SF-295 CNS was 99.4%; in the assay with SF-539 CNS, 92%; in the assay on UACC-257 melanoma, 98.4%; with M14 melanoma, 79.8%.
On to `C#CCOc1ccc2ncnc(Nc3ccc(NC(=O)CCl)cc3)c2c1`, for which the growth is 18.1% in the assay on DU-145 prostate; 0.218% (active) in the assay on K-562 leukemia; -74.5% (active) with MALME-3M melanoma; -0.398% (active) in the assay on MDA-MB-231 breast; -59.9% (active) in the assay on RXF 393 renal; -7.47% (active) with SF-268 CNS. The growth with SF-295 CNS was 60.6%; in the assay with SF-539 CNS it was -81.8% (active); in the assay on UACC-257 melanoma it was 38.8%; with M14 melanoma, 4.03% (active).
In the case of `CCN(CC)CCNC(=O)c1cn2ncnc(Oc3ccc(NC(=O)Nc4ccc(Cl)c(C(F)(F)F)c4)c(F)c3)c2c1C`, the growth in the assay on DU-145 prostate was 8.01% (active); in the assay with K-562 leukemia, -23% (active); in the assay on MALME-3M melanoma, -89.7% (active); in the assay with MDA-MB-231 breast, -82.5% (active); with RXF 393 renal, -44.9% (active); in the assay on SF-268 CNS it was 43.1%. In addition, the growth with SF-295 CNS is -52.8% (active); with SF-539 CNS, -79.8% (active); in the assay with UACC-257 melanoma, -57.4% (active); in the assay with M14 melanoma, -83.2% (active).
